Measured values taken from PubChem BioAssay AID652067 (The Scripps Research Institute Molecular Screening Center, 2013).
Values joined by “and” are separate entries in the source; they are usually repeats but may differ in a detail not shown here. Equal values may be shown once. The whole screen tested about 370,000 compounds, of which about 5,400 (1.5%) were called active.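 How the source made its calls: active means activation above the mean of all tested compounds plus 3 SD (cut at about 5.5% in these data); inactive means the rest.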 This excerpt belongs to a sample that is enriched for actives. More than one record can exist for a structure, and the calls need not agree.

These molecules were tested on DAF-12 nuclear receptor (Haemonchus contortus) (assay: H. contortus DAF-12 nuclear receptor activators, primary screen, cell-based, luminescence, HEK293, lit1-tk-luc reporter (AID 652067;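 further: 100% = response to 3 µM Δ7-dafachronic acid high control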)). Conditions: HEK293 hcDAF-12 lit1-tk-luc reporter, at 6.8 µM, stronger effect = higher value, 0% DMSO, 100% Δ7-dafachronic acid.
`COC(=O)[C@]12C[C@H](CC(=O)NCc3ccccc3)C(=O)N(CCC3=CCCCC3)C1=C[C@H](C(C)C)O[C@@H]2C1CC1` was tested, and the activation was -1.01% (inactive).
In the case of `N#Cc1ccc(C2N=C(c3ccccc3)NO2)cc1` (stereo not drawn), the activation is reported as 5.73% (active).
In the case of `Cc1cc(C)cc(NC(=O)C(OC(=O)c2ccc(O)cc2)c2ccccc2)c1` (stereo not drawn), the activation is reported as 2.07% (inactive).
With `N#Cc1ccc(OCCCN2CCC(C(O)(c3ccccc3)c3ccccc3)CC2)c(F)c1` the activation was -0.43% (inactive).
For `COc1cccc(C(=O)Nc2cc3c(cc2Br)OCCCO3)c1`, the activation was 3.75% (inactive).
With `CC(=O)Nc1ccc(S(=O)(=O)NC2Cc3ccccc3C2)cc1` the activation was -1.07% (inactive).
For `Cc1ccc(S(=O)(=O)C(C#N)c2nc3ccccc3nc2N2CCCC2)cc1C` (stereo not drawn), the activation was -0.94% (inactive).
For `Cc1nc2cc(NC(=O)Nc3cccc(F)c3)ccc2n1C`, the activation was 11.1% (active).
For `O=C(CNC(=O)c1ccc2ccccc2c1)Nc1ncccc1O`, the activation was 0.18% (inactive).
In the case of `COc1ccccc1NC(=O)c1cc(Cl)nnc1Cl`, the activation is reported as 1.71% (inactive).
With `CC(OC(=O)CNC(=O)c1ccco1)C(=O)Nc1ccc(Cl)cn1` (stereo not drawn) the activation was -2.11% (inactive).
With `COc1ccccc1C(=O)CSc1nnc(-c2ccccn2)n1-c1ccccc1` the activation was -3.35% (inactive).
For `CCCCNC(=O)OC(C)CNC(=O)OC` (stereo not drawn), the activation was -0.33% (inactive).
`Cc1ccc2nc(NC(=O)C3CSC4(C)CCC(=O)N34)sc2c1` (stereo not drawn) was tested, and the activation was -0.71% (inactive).
For `Cc1ccc(NC(=O)Nc2cc(C)nn2-c2ccccc2)cc1`, the activation was -0.41% (inactive).
With `COc1ccc(C2CC(c3cccs3)=Nc3ccccc3S2)cc1OC` (stereo not drawn) the activation was 7.77% (active).
With `COc1ccc(-c2cc3n(n2)CCc2nc4ccccc4n2-3)cc1` the activation was 2.18% (inactive).
With `O=C(NCCCc1ccccc1)[C@H](Cc1ccccc1)NC1(C(=O)NCCc2c[nH]c3ccccc23)CCC1` the activation was 1.93% (inactive).
With `O=C(Cn1c(-c2ccc(Cl)cc2)noc1=O)N1CCN(c2ccccc2F)CC1` the activation was -0.55% (inactive).
In the case of `C/C(=N\Nc1nc2ccccc2[nH]1)c1cccs1`, the activation is reported as 5.49% (inactive).
With `Cc1cccc(C2c3[nH]c4ccccc4c3CCN2C(=O)c2cc(-c3cccn3C)n[nH]2)n1` (stereo not drawn) the activation was 1.83% (inactive).
`OC(COc1ccc2ccccc2c1)Cn1cncn1` (stereo not drawn) was tested, and the activation was -0.78% (inactive).
`COc1ccc(CNC(=O)C(=O)NCC2OCCN2C(=O)c2ccc(OC)cc2)cc1` (stereo not drawn) was tested, and the activation was -1.18% (inactive).
With `O=c1[nH]c2ccccc2s1` the activation was 1.16% (inactive).
For `Cc1ccc(C(=O)C2CCN(CC(=O)NCCC(C)C)CC2)cc1`, the activation was -1.66% (inactive).
`C=C(C)C#CC(Cc1ccccc1)NCC1CC1` (stereo not drawn) was tested, and the activation was -1.73% (inactive).
With `C[C@@H]1CN([C@@H](C)CO)C(=O)c2cccc(NC(=O)Nc3cccc4ccccc34)c2O[C@H]1CN(C)S(=O)(=O)c1ccccc1F` the activation was -1.14% (inactive).
For `COc1cccc(N2CCN(CC(=O)N(C)Cc3ccc(F)cc3)CC2)c1`, the activation was -2.02% (inactive).
For `CS(=O)(=O)N(CC(=O)Nc1ccc(F)cc1F)c1cccc([N+](=O)[O-])c1`, the activation was -0.66% (inactive).
With `Cc1cccnc1NC(=O)Cn1c(=O)oc2ccccc21` the activation was 6.75% (active).
In the case of `CN[C@H]1C[C@H]2c3cc(N4CCOCC4)ccc3CCN2C[C@H]1[C@H](C)O`, the activation is reported as 0.66% (inactive).
With `CC(C)N1CCCCC(NC(=O)c2ccc3ccccc3c2)C1=O` (stereo not drawn) the activation was -0.97% (inactive).
In the case of `CCc1c(C)nc(SCC(=O)NC2CCCC2)[nH]c1=O`, the activation is reported as -0.17% (inactive).
With `CCN(CC)C(=O)CC[C@@H]1CC[C@]2(CCCN(S(=O)(=O)C3CCCCC3)C2)O1` the activation was -3.16% (inactive).
`COCc1cc(N2CCN(C(=O)OC(C)(C)C)C[C@@H]2C)ccc1N1CCN(Cc2ccccc2)[C@H](C)C1` was tested, and the activation was -1.75% (inactive).
`c1coc(CCNc2ncnc3ccc(-c4ccc5c(c4)OCO5)cc23)c1` was tested, and the activation was 3.8% (inactive).
In the case of `Cc1ccc(S(=O)(=O)NCCC(=O)Nc2cccc(S(N)(=O)=O)c2)cc1C`, the activation is reported as -1.34% (inactive).
In the case of `C=CCN(C(=O)[C@@H](CCCC)[C@@H](O)c1ccc(Cl)cc1)c1ccccc1`, the activation is reported as -1.78% (inactive).
In the case of `Brc1ccc(C2CC(c3ccccc3)=Nc3ccccc3N2)cc1` (stereo not drawn), the activation is reported as 4.68% (inactive).
With `c1ccc(-c2cc(-c3ccccc3)[nH]n2)cc1` the activation was 11.7% (active).
In the case of `Cc1cccc(N2CCN(C(=O)c3cccc(S(=O)(=O)N4CCc5ccccc5C4)c3)CC2C)c1` (stereo not drawn), the activation is reported as -2.28% (inactive).
For `Cc1ccc(NC(=O)c2csc3c2CCCC3)cc1`, the activation was 11.3% (active).
In the case of `O=C(NC1CCC1)c1ccc(C#Cc2cccc(F)c2)c[n+]1[O-]`, the activation is reported as 1.33% (inactive).
`COc1ccccc1C(=O)NC1CCCCN(C(C)C)C1=O` (stereo not drawn) was tested, and the activation was 0.55% (inactive).
For `Cc1nc(N2CCCCC2)sc1C=O`, the activation was -0.55% (inactive).
With `CC(C)(C)OC(=O)NCc1cc(F)ccc1/C=C/S(=O)(=O)NCCc1ccccc1` the activation was -0.58% (inactive).
In the case of `OC(COc1ccc2ccccc2c1)CN1CCOCC1` (stereo not drawn), the activation is reported as 7.54% (active) and 3.73% (inactive).
For `O=[N+]([O-])c1ccc2oc(-c3cccc(O)c3)nc2c1`, the activation was 15.4% (active).
`CC(=O)Nc1nc2ncccn2c1-c1ccc(C(F)(F)F)cc1` was tested, and the activation was -1.9% (inactive).
With `Cc1ccc(Cn2cc(CN3[C@@H](C)COc4cc(Br)ccc4S3(=O)=O)nn2)cc1` the activation was -3.6% (inactive).
With `COCCCNC(=O)C[C@H]1C[C@@]2(C(=O)OC)C(=C[C@H](C(C)(C)C)O[C@@H]2C)N(Cc2ccc3c(c2)OCO3)C1=O` the activation was -1.12% (inactive).
With `O=S(=O)(c1ccc(OCC(O)CN2CCN(c3ccccc3Cl)CC2)cc1)N1CCOCC1` (stereo not drawn) the activation was -1.63% (inactive).
`Cc1ccc(-n2c(SCC(=O)Nc3ccc(S(=O)(=O)Nc4nccs4)cc3)nnc2-c2cccnc2)cc1` was tested, and the activation was -2.17% (inactive).
For `Cc1ccccc1Nc1nc(N)nc(COC(=O)CCC(=O)c2ccc(F)cc2)n1`, the activation was -0.96% (inactive).
For `COC(=O)C1=C(C)N(Cc2ccccc2C(F)(F)F)C(=NCc2ccc(OC)cc2)NC1c1cccc(C(F)(F)F)c1` (stereo not drawn), the activation was 0.01% (inactive).
For `Cc1ccccc1Nc1nc(N)nc(CSc2ccccc2)n1`, the activation was 6.93% (active).
In the case of `CCc1ccc(CNC(=O)CCc2nc(-c3cccs3)no2)cc1`, the activation is reported as 0.59% (inactive).
In the case of `O=C(O)c1ccccc1-c1ccccc1C(=O)Nc1cccc2ccccc12`, the activation is reported as 5.93% (active).
With `CCOC(=O)c1c(NC(=S)Nc2ccccc2)sc2c1CCN(C)C2` the activation was 0.34% (inactive).
With `COc1cccc(/C=C2\CC3(OC(C)=O)CCCN2C3)c1` (stereo not drawn) the activation was -1.14% (inactive).
With `COc1ccc(-n2c(SCC(=O)Nc3ccc4c(c3)OCCO4)nnc2-c2ccc(Cl)cc2)cc1` the activation was -1.21% (inactive).
In the case of `COc1ccc(C)cc1NC(=O)CN1c2cccc3cccc(c23)S1(=O)=O`, the activation is reported as -2.24% (inactive).
With `CN(C)CCNC(=O)c1[nH]nc2c1CCc1ccccc1-2` the activation was 6.06% (active).
`COc1cc(/C=C/C(=O)n2cnc3ccccc32)cc(OC)c1OC` was tested, and the activation was 0.33% (inactive).
With `CN(C)Cc1cn(-c2ccc(-c3noc4c3C(=O)N(CC(=O)N3CCOCC3)CC4)cc2)nn1` the activation was 2.44% (inactive).
With `CCC(=O)Nc1ccc2c(c1)C(=O)N(C)[C@H]1CC[C@H](CC(=O)NCCOC)O[C@@H]1CO2` the activation was -0.71% (inactive).
In the case of `COC(=O)C12C=C3CC(c4ccccc4)=C3C(=O)N1Cc1[nH]c3ccccc3c1C2` (stereo not drawn), the activation is reported as 1.08% (inactive).
In the case of `Cc1ccc(C)c(C(C)NC(=O)C2CCCO2)c1` (stereo not drawn), the activation is reported as -1.93% (inactive).
With `Cc1ccccc1C(=O)N[C@H](C(=O)N1CCC[C@H]1C(=O)NCc1ccccc1)C(C)C` the activation was 6.82% (active).
In the case of `COc1ccc2nc(-c3ccccn3)ccc2c1`, the activation is reported as 8.16% (active).
`Cc1cc(C)n(C(=O)CCNC(=O)c2ccccc2Cl)n1` was tested, and the activation was -1.04% (inactive).
With `Cc1cc(NS(=O)(=O)c2ccc(NC(=O)CSc3nnc(SCc4ccc(F)cc4)s3)cc2)nc(C)n1` the activation was 0.88% (inactive).
With `Cc1cccc(NS(=O)(=O)c2cccc(C(=O)NNC(=O)c3ccccc3O)c2)c1` the activation was -2.63% (inactive).
For `CCOCCCNC(=O)C(NC(=O)Cc1c[nH]c2ccccc12)c1ccc(OC)cc1` (stereo not drawn), the activation was 5.82% (active).
In the case of `CN1C(=O)/C(=C\c2cc(Br)cs2)c2ccccc21`, the activation is reported as 6.07% (active).
In the case of `O=C(OC12CCCN(C1)/C(=C/c1ccccc1)C2)c1ccco1` (stereo not drawn), the activation is reported as -0.35% (inactive).
For `CC(C)(C)n1nc(C2CC2)c(Br)c1NC(=O)c1ccccc1F`, the activation was -0.41% (inactive).
In the case of `C[C@@H]1CN([C@H](C)CO)C(=O)CCCn2cc(nn2)CO[C@H]1CN(C)C(=O)Nc1ccc(N2CCCCC2)cc1`, the activation is reported as -1.32% (inactive).
For `CCSc1ccccc1C(=O)Nc1ccc2c(c1)OCO2`, the activation was 3.08% (inactive).
In the case of `O=C(CSc1nc2c(c(=O)[nH]1)CCCC2)N1CCCCC1`, the activation is reported as 0.61% (inactive).
With `Nn1c(SCC(=O)Nc2ccc(S(N)(=O)=O)cc2)nnc1-c1n[nH]c2c1CCC2` the activation was -1.75% (inactive).
In the case of `Cc1nn(CCOc2ccccc2)c(=O)n1-c1ccccc1F`, the activation is reported as 6.6% (active).
With `O=C(Nc1nc2ccc(Cl)cc2s1)c1cc(-c2ccc(Cl)cc2)nc2ccccc12` the activation was 4.5% (inactive).
For `COC(=O)c1cc(S(=O)(=O)N2CCN(c3ccccc3C)CC2)cn1C`, the activation was -0.73% (inactive).
In the case of `Nc1ncnc2c1ncn2[C@@H]1O[C@H](C(=O)N[C@@H](CCc2ccccc2)C(=O)N2CCCN(Cc3cccs3)CC2)[C@@H](O)[C@H]1O`, the activation is reported as -0.84% (inactive).
For `CC(OC(=O)Cc1ccc(F)cc1)C(=O)N1CCc2ccccc21` (stereo not drawn), the activation was -0.21% (inactive).
With `CCOC(=O)[C@]12CCCC=C1N(Cc1ccc(OC)cc1)C(=O)[C@@H]2CC(=O)N1CCOCC1` the activation was 1.26% (inactive).
For `CCN(CC)P(=O)(Nc1ccc(SC(F)F)cc1)c1ccc(N(C)C)cc1NC(=O)c1ccco1` (stereo not drawn), the activation was 2.61% (inactive).
